Data on nine molecules can be found in PubChem BioAssay.

Active and inactive are the calls of the source.

Test [1] has as its target Albumin (Bos taurus) (UniProt P02769). The experiment in a line: bovine serum albumin binders on microarray, profiling panel, artefact control for SMM control protein annotation, biochemical, small-molecule microarray, Alexa647 label, 635/667 nm fluorescence (AID 1118).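 Note: score merges 667 nm emission intensity and signal-to-noise per printed compound spot.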 The note with it: BSA-A647 binding, fluorescence 635 nm, higher = more signal.
A short description of test [2]: small-molecule microarray binders of probe aXIP, primary screen, biochemical, NeuroSMM set, 635/667 nm fluorescence (AID 1119).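 Note: probe is the protein aXip251-270 applied at 1 µg/mL to compound-printed slides; binding of probe to printed compounds measured as 667 nm fluorescence plus signal to noise.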 The note with it: higher = more signal, called active from +8 up or from −8 down.
Test [3] in a line: small-molecule binders of probe aNOTCH3, primary screen, biochemical, small-molecule microarray, 635/667 nm fluorescence (AID 1120).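 Note: probe is a biotin-tagged antibody raised against NOTCH3 rather than NOTCH3 protein; score merges spot fluorescence near 667 nm with spot signal to noise.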 The settings on record: higher = more signal.
The nature of test [4]: small-molecule binders of probe aNOTCH2, primary screen, biochemical, small-molecule microarray, 635/667 nm fluorescence (AID 1121).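 Note: score merges feature fluorescence read at 667 nm with its signal to noise.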 The settings on record: higher = more signal.
In test [5] the target is Carbonic anhydrase 2 (Homo sapiens) (UniProt P00918). The experiment in a line: CAII small-molecule binders, profiling panel, biochemical, small-molecule microarray, Alexa647-labelled CAII (AID 1122). The note with it: CAII-A647 binding fluorescence, higher = more signal.
The nature of test [6]: COS7 lysate on small-molecule microarray, probe aHis, 635 nm (AID 1123).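 Note: z-score combines 667nm fluorescence intensity with signal-to-noise per printed compound spot.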 The settings on record: COS7 cell lysate, fluorescence, higher = more signal.
Test [7] in a line: compound binding in COS7 lysate, probe aLAP1, primary screen, cell lysate, small-molecule microarray (AID 1124).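 Note: lysate comes from COS7 cells expressing LAP1 and is applied at 0.3 µg/mL; score merges spot fluorescence near 667 nm with signal-to-noise over triplicate slides.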 The note with it: probe aLAP1, fluorescence, higher = more signal.
The test system of test [8] is Sam68 (KHDRBS1). The test can be described thus: Sam68 small-molecule binders, primary screen, biochemical, small-molecule microarray, 635 nm fluorescence (AID 1125).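 Note: score merges 667 nm channel intensity with signal to noise over triplicate slides.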 The note with it: small-molecule microarray binding, higher = more signal.
Test [9] relates to Chordin-like protein 2 (CHRDL2). The experiment in a line: CHRDL2 small-molecule binders, primary screen, biochemical, small-molecule microarray, 635 nm fluorescence (AID 1126).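 Note: printed compound slides probed with Chrdl2 protein at 4 µg/mL for 1 h at 4 C; score merges 667 nm emission intensity with signal to noise over three replicate slides.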 The settings on record: small-molecule microarray binding, fluorescence 635 nm; higher = more signal.
Test [10] concerns the target Concanavalin-A (Canavalia ensiformis) (UniProt P02866). The experiment in a line: ConA small-molecule binders, primary screen, artefact control for SMM control protein annotation, biochemical, small-molecule microarray, Alexa647 label, 635 nm (AID 1127).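 Note: z combines 667 nm emission intensity with signal-to-noise across three replicate slides.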 The note with it: ConA-A647 binding fluorescence, higher = more signal.
Test [11] in a line: anti-His antibody binders, primary screen, artefact control for SMM control protein annotation, biochemical, small-molecule microarray, 635 nm fluorescence (AID 1128).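 Note: score merges feature fluorescence with signal-to-noise for each printed compound spot.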 The settings on record: anti-His Alexa647 antibody binding, higher = more signal.
The test system of test [12] is Human papillomavirus type 1a E7 protein (residues 1-88). The experiment in a line: HPV1a E7 small-molecule binders, primary screen, biochemical, small-molecule microarray, residues 1-88, 635 nm (AID 1129). The settings on record: small-molecule microarray binding, fluorescence 635 nm; higher = more signal.
In test [13] the target is Focal adhesion kinase 1 (Homo sapiens) (UniProt Q05397). The experiment in a line: small-molecule microarray binders of FAK, primary screen, biochemical, 635/667 nm fluorescence, BSA, DTT (AID 1130).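 Note: composite of spot emission at 667 nm and signal to noise over triplicate slides.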 The settings on record: PTK2 binding, 635 nm fluorescence, higher = more signal.
The test system of test [14] is Fibrinogen (Alexa647-labelled). The test can be described thus: fibrinogen binders on compound microarrays, profiling panel, artefact control for SMM control-protein annotation, biochemical, small-molecule microarray, 635/667 nm fluorescence (AID 1131).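 Note: z-score merges 667 nm fluorescence with per-spot signal-to-noise over triplicate slides.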 The settings on record: fibrinogen-A647 binding fluorescence, higher = more signal.
Test [15] addresses Follistatin (Homo sapiens) (UniProt P19883). The test can be described thus: follistatin binders on small-molecule microarrays, primary screen, biochemical, small-molecule microarray, 635/667 nm fluorescence (AID 1132). The settings on record: FST binding, 635 nm fluorescence, higher = more signal.
The target in test [16] is Fibroblast growth factor 2 (Homo sapiens) (UniProt P09038). The test can be described thus: FGF2 binders on small-molecule microarrays, primary screen, biochemical, small-molecule microarray, 635/667 nm fluorescence (AID 1133). The note with it: small-molecule microarray binding, FGF2, fluorescence 635/667; higher = more signal.
A short description of test [17]: mitochondrial membrane potential change in A549 cells, profiling panel, cell-based, JC-1 fluorescence, basal, 24 h, 100 nL (AID 1138).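 Note: A549 lung adenocarcinoma cells under basal conditions with no added stimulus; test concentration not given here.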 The settings on record: higher = more signal.
For test [18], the system named is Lefty1. The experiment in a line: Lefty1 binders on small-molecule microarrays, primary screen, biochemical, small-molecule microarray, 635/667 nm fluorescence (AID 1139). The note with it: small-molecule microarray binding, fluorescence 635/667; higher = more signal.
The subject of test [19] is wheat germ agglutinin (Triticum aestivum), Alexa647-labelled. The test can be described thus: wheat germ agglutinin binders on compound microarrays, profiling panel, artefact control for SMM control-protein annotation, biochemical, small-molecule microarray, 635/667 nm fluorescence (AID 1140).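 Note: score merges 667 nm feature emission with signal to noise over triplicate slides.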 The settings on record: WGA-A647 binding, 635 nm fluorescence, higher = more signal.

In test [20] the target is Luciferin 4-monooxygenase (Photinus pyralis) (UniProt P08659). The experiment in a line: firefly luciferase enzyme inhibitors, primary screen, biochemical, luminescence, purified enzyme, 2006 set (AID 1141).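 Note: cell-free assay with purified firefly luciferase at 100 ng per well in PBS; test concentration not given here.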 The settings on record: SteadyGlo luminescence, 30 min, higher = more signal, called active from +8 up or from −8 down.
Luciferin 4-monooxygenase (Photinus pyralis), sequence (P08659 whole entry, looked up): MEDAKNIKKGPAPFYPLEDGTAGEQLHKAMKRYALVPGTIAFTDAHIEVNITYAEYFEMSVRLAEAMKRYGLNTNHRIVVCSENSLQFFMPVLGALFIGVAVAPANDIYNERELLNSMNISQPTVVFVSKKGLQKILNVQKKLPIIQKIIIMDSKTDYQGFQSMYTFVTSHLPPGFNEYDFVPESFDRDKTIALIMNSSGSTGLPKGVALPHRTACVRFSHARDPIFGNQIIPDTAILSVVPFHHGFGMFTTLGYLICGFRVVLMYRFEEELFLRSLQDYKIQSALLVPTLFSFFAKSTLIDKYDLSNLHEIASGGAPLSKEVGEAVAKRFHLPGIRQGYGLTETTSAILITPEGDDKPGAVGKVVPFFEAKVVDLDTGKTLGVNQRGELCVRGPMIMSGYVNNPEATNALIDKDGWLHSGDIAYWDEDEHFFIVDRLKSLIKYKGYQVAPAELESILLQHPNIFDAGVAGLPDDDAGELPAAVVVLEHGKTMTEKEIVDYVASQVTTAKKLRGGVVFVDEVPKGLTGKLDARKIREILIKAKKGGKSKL

Focal adhesion kinase 1 (Homo sapiens), sequence (Q05397 whole entry, looked up): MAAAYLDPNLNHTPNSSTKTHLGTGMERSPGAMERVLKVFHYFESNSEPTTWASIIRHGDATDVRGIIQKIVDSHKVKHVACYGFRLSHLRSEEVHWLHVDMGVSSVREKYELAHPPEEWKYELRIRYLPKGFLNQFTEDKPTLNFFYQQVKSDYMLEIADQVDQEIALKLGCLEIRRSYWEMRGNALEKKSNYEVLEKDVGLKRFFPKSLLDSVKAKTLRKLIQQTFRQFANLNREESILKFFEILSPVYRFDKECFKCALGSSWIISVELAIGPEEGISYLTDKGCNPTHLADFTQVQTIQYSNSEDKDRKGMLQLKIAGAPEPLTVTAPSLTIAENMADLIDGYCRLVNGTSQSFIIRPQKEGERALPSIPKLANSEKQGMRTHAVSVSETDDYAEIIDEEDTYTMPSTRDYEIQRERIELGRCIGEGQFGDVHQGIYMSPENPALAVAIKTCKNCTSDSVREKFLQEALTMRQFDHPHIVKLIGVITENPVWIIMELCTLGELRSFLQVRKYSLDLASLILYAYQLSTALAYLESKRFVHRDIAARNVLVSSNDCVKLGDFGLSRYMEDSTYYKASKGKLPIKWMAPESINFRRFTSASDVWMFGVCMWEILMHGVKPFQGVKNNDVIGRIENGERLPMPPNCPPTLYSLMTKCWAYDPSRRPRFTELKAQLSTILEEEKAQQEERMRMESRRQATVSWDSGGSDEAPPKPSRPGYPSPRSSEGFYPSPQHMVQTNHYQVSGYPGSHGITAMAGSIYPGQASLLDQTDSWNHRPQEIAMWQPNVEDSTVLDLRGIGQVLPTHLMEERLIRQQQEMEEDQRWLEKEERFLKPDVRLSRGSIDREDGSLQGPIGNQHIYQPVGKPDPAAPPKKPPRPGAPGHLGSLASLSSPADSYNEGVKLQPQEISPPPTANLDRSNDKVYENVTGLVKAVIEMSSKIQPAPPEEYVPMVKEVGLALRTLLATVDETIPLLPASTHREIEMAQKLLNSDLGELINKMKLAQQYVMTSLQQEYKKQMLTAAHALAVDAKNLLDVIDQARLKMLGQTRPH
Fibroblast growth factor 2 (Homo sapiens), sequence (P09038 whole entry, looked up): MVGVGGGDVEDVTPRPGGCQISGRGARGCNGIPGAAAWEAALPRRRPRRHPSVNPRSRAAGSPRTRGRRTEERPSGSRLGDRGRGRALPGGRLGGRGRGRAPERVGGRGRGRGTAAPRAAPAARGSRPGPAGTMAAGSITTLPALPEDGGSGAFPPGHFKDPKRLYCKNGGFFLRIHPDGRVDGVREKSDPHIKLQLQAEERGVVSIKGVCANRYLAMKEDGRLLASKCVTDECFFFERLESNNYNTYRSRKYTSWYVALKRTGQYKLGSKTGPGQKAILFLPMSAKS
Albumin (Bos taurus), sequence (P02769 whole entry, looked up): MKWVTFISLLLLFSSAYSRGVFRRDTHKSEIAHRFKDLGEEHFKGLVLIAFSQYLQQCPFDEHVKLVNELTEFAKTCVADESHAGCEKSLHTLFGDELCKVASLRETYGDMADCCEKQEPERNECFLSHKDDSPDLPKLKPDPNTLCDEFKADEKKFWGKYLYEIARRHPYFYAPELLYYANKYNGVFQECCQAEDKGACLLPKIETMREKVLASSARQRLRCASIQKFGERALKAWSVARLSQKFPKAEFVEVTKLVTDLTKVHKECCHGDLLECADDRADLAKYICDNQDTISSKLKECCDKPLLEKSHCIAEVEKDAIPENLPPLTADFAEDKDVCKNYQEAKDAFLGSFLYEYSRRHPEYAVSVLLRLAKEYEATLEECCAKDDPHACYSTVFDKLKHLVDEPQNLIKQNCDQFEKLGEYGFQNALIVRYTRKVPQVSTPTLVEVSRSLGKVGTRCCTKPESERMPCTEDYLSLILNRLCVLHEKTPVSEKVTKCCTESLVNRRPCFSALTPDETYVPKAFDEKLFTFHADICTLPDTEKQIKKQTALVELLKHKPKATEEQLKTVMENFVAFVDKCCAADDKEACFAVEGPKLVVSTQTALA
Follistatin (Homo sapiens), sequence (P19883 whole entry, looked up): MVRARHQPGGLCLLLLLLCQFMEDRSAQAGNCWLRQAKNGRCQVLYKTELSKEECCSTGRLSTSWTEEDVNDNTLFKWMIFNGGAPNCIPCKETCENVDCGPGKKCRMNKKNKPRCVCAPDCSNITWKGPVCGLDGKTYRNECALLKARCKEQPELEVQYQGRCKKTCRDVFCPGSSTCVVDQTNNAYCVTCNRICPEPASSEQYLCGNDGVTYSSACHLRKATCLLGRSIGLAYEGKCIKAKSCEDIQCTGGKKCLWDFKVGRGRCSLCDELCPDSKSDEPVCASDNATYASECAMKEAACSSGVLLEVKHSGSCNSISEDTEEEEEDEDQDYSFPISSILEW
Concanavalin-A (Canavalia ensiformis), sequence (P02866 whole entry, looked up): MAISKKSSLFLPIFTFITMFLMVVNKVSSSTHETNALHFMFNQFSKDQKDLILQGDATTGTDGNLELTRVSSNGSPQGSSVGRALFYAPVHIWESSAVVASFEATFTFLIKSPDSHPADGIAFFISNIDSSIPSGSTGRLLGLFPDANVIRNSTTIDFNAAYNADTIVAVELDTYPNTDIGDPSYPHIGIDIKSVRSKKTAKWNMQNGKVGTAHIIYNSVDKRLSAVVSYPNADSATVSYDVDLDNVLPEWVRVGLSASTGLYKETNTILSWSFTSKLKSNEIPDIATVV

Take `C=CCN1C(=O)[C@@]2(O[C@@H](CCn3cc(CCO)nn3)[C@H]([Si](C)(C)c3ccc(OC)cc3)[C@H]2C)c2cc(N3C(=O)c4cccc5cccc3c45)ccc21`: the composite z-score in [1] is 0.681; in test [3], -0.0299; in [4], -0.0703; in test [5], 0.455; in [6], 0.249; in [7], 0.15. For the same molecule, the composite z-score in test [8] was 0.966; in test [9], 0.0449; in test [10], 1.09; in test [11], 0.29; in [12], 0.511; in [13], 0.608. Further, the composite z-score came out at 0.807 in [14]; 0.816 in test [15]; 0.973 in test [16]; 0.537 in test [18]; 1.1 in test [19]. In addition, the composite Z-score in test [2] was -0.128 (inactive). Further, the figures for the z-score in [17] and in test [20] were -1.38 and -1.96 (inactive), respectively.

Consider `C=CCC(OC(C)=O)[C@@H]1[C@@H](N(Cc2cc3ccccc3o2)C(=O)c2ccc(-c3ccccc3)cc2)c2cc(OCCCO)ccc2N1C(=O)c1ccc(-c2ccccc2)cc1` (stereo not given in full), for which the composite z-score was 0.327 in test [1]; 0.061 in [3]; -0.148 in test [4]; 0.301 in test [5]; 0.568 in test [6]; 0.0482 in test [7]. Further, the composite z-score is -0.19 in [8]; -0.333 in test [9]; -0.395 in test [10]; -0.853 in test [11]; -0.43 in test [12]; 0.25 in [13]. Besides, the composite z-score in test [14] was -0.796; in [15], 0.227; in [16], -0.109; in [18], -0.147; in test [19] it was -0.316. Also, the composite Z-score in test [2] was -0.474 (inactive). In addition, the z-score is 2.56 in test [17] and -1.02 (inactive) in test [20].

With `C=CCN1C(=O)[C@@]2(O[C@@H](CCn3cc(CCO)nn3)[C@H]([Si](C)(C)c3ccc(OC)cc3)[C@H]2C)c2cc(NC(=O)c3ccc(OC)cc3)ccc21`, the composite z-score in [1] is -0.0754; in test [3], 0.0676; in test [4], 0.443; in test [5], 0.156; in test [6], 1.36; in test [7], 0.493. Besides, the composite z-score in test [8] worked out at 1.15; in [9], 0.808; in test [10], 1.08; in [11] it was 0.309; in [12] it was 0.812; in test [13], 0.129. Further, the composite z-score came to 0.323 in test [14]; 1.14 in [15]; 0.645 in test [16]; 1.02 in test [18]; 0.922 in test [19]. Besides, the composite Z-score in [2] is -0.444 (inactive). Further, the z-score is 2.77 in [17] and -1.51 (inactive) in test [20].

Turning to `O=C1c2ccccc2C(=O)c2cc([C@H]3Oc4ccccc4S(=O)(=O)N4CCC[C@@H]34)ccc21`, the composite z-score in test [1] was -0.791; in [3], -0.227; in test [4], -0.0933; in test [5], -0.157; in test [6] it was -0.319; in [7], -0.235. The composite z-score is -1.02 in test [8]; -0.504 in test [9]; -2.59 in [10]; -1.02 in [11]; -0.551 in test [12]; -0.953 in test [13]. For the same molecule, the composite z-score in test [14] was -0.91; in test [15] it was -1.07; in [16], -0.533; in test [18], -0.534; in test [19], -1.26. Also, in test [2], the composite Z-score is -0.228 (inactive). Also, the z-score in test [17] was 1.18; in [20], -1.04 (inactive).

As to `COC(=O)[C@@]1(CCC(=O)OC(C)(C)C)COC(c2ccc(OCCCO)cc2)=N1`, the composite z-score was -1.01 in test [1]; -0.239 in [3]; -0.147 in [4]; 0.558 in test [5]; 0.214 in test [6]; 0.993 in test [7]. The composite z-score in test [8] is -0.724; in test [9] it was -2.22; in test [10], -1.8; in test [11], -1.22; in [12], -1.66; in test [13], -0.15. Moreover, the composite z-score is -2.51 in [14]; -2.21 in test [15]; -1.64 in [16]; -2.55 in [18]; -1.57 in test [19]. For the same molecule, the composite Z-score in test [2] is -0.378 (inactive). Also, the z-score in test [17] is -0.122; in [20], -1.4 (inactive).

Take `COc1ccc(C#Cc2ccc3c(c2)[C@]2(C(=O)N3)[C@H](c3ccc(O)cc3)N3[C@H](c4ccccc4)[C@H](c4ccccc4)OC(=O)[C@H]3[C@@H]2C(=O)N2CCN(c3ncccn3)CC2)cc1`: the composite z-score in [1] worked out at 0.888; in test [3], 0.116; in test [4], 0.0557; in [5] it was 0.462; in test [6] it was 0.868; in test [7] it was 0.97. Moreover, the composite z-score in test [8] is 1.31; in test [9], -0.176; in test [10], 1.08; in test [11], 1.2; in test [12], 0.885; in test [13], 1.71. The composite z-score was 0.763 in test [14]; 0.722 in test [15]; 0.143 in test [16]; -0.151 in test [18]; 0.929 in test [19]. The composite Z-score in [2] was 4.41 (inactive). Further, the z-score in test [17] was -0.308; in test [20], -1.27 (inactive).

Take `Cc1ccc(S[C@]2(C(=O)NCC(C)C)CC(=O)N(C(C)C)[C@@H]2c2ccc(CO)cc2)cc1`: the composite z-score in test [1] is -0.283; in test [3], -0.255; in test [4], -0.163; in test [5] it was 0.747; in test [6], 0.301; in test [7], -0.311. Moreover, the composite z-score in [8] was -0.749; in test [9] it was -0.589; in test [10], -0.522; in test [11] it was -1.15; in test [12], 0.259; in test [13], -0.267. The composite z-score in test [14] was -1.48; in test [15], 0.259; in test [16] it was 0.206; in test [18] it was -0.477; in [19], -1.76. The composite Z-score in test [2] was 0.0333 (inactive). Further, the z-score was 0.69 in [17] and -0.204 (inactive) in [20].

With `CCOC(=O)C[C@H]1[C@H](OC(=O)Cc2ccc3c(c2)OCO3)[C@@H](NC(=O)c2ccc3ccccc3c2)c2cc(OCCCO)ccc2N1C(=O)c1ccc2ccccc2n1`, the composite z-score is 0.661 in test [1]; 0.0349 in test [3]; -0.0523 in test [4]; 0.371 in [5]; 0.77 in test [6]; 0.562 in test [7]. Also, the composite z-score in test [8] is 0.826; in [9], -0.318; in test [10], 0.356; in test [11], 0.0303; in test [12] it was 0.731; in [13], -0.339. For the same molecule, the composite z-score in [14] stood at 0.774; in [15] it was 0.197; in [16], 0.334; in test [18], 0.37; in [19], 1.06. Moreover, in test [2], the composite Z-score is -0.102 (inactive). Also, the z-score in test [17] was 2.55; in test [20], -1.25 (inactive).

For `COc1ccc([Si](C)(C)[C@H]2[C@H](CC(=O)N(CCO)Cc3ccccc3)O[C@@]3(C(=O)N(Cc4ccc(N5CCOC5=O)cc4)c4ccccc43)[C@@H]2C)cc1`, the composite z-score is -0.604 in test [1]; -0.0044 in test [3]; -0.168 in test [4]; 0.393 in test [5]; 0.704 in test [6]; 0.0474 in test [7]. Besides, the composite z-score is 0.641 in [8]; 0.457 in [9]; 1.06 in test [10]; 0.845 in test [11]; 0.0593 in test [12]; 0.16 in [13]. Besides, the composite z-score in [14] was found to be 0.474; in test [15] it was 0.878; in [16], 0.66; in [18], 1.13; in test [19], 0.455. In test [2], the composite Z-score is 0.989 (inactive). The z-score in test [17] is 0.784; in test [20], -1.39 (inactive).
